Measurements taken from the supplement of paper PMC4962491.
Structures can show the parent of a compound that is named as a salt. ± gives the standard deviation of the averaged measurements. Over roughly 1,600 compounds, “mitochondrial oxygen consumption rate normalised to cell number, Z score over the library” has its median near 0.065; the lowest 2% begin near -2.2. Only a selection was taken, and the lowest values are over-represented in it overall.

Each compound was assayed on FaDu (assay: mitochondrial oxygen consumption rate normalised to cell number, Z score over the library; higher = higher oxygen consumption (negative = OCR reduction)). Conditions: treatment time 24 h; assay medium: 5 mM galactose, 5 mM pyruvate, 4 mM glutamine; 10 µM.
Experimental: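 Primary screen: FaDu cells were incubated 24 h with Pharmakon 1600 / TDI oncology set compounds at 2 or 10 uM. Mitochondrial-specific OCR (basal minus 2 uM antimycin A) was measured on a Seahorse XF96 in assay medium with 5 mM galactose, 5 mM pyruvate and 4 mM glutamine, then corrected for Hoechst cell number and expressed as a Z score […]. Compounds that cut cell number by >66% were excluded. Two repeats.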

In order of falling “mitochondrial oxygen consumption rate normalised” value:
1. Oc1c(Cl)cc(Cl)cc1Sc1cc(Cl)cc(Cl)c1O  6.804 ± 0.06
2. Cc1ncc(C[n+]2csc(CCO)c2C)c(N)n1  1.53 ± 0.67
3. NC(=O)CCCCC1CCSS1 (centres undefined)  1.43 ± 0.3
4. O=C(NCc1ccccc1)OCCO  1.42 ± 0.86
5. CCCCC/C=C/CCC(=O)N[C@H]1[C@H](Oc2c3cc4cc2Oc2ccc(cc2Cl)[C@@H](O[C@@H]2O[C@H](CO)[C@@H](O)[C@H](O)[C@H]2NC(C)=O)[C@@H]2NC(=O)[C@H](NC(=O)[C@@H]4NC(=O)[C@H]4NC(=O)C(Cc5ccc(c(Cl)c5)O3)NC(=O)[C@H](N)c3ccc(O)c(c3)Oc3cc(O)cc4c3)c3ccc(O)c(c3)-c3c(OC4O[C@H](CO)[C@@H](O)[C@H](O)[C@@H]4O)cc(O)cc3[C@@H](C(=O)O)NC2=O)O[C@H](CO)[C@@H](O)[C@@H]1O (some centres undefined) [TEICOPLANIN [A(2-1) shown]]  1.41 ± 0.64
6. CCN[C@@H]1C[C@H](N)[C@@H](O[C@H]2OC(CN)=CC[C@H]2N)[C@H](O)[C@H]1O[C@H]1OC[C@](C)(O)[C@H](NC)[C@H]1O  1.16 ± 0.38
7. OC[C@H]1O[C@@H](O[C@@H]2[C@@H](CO)OC(O)(CO)[C@H]2O)[C@H](O)[C@@H](O)[C@H]1O (mixture of isomers)  1.09 ± 0.68
8. O=C(Nc1cc(Cl)cc(Cl)c1O)c1c(O)c(Cl)cc(Cl)c1Cl  1.06 ± 0.89
9. Nc1c2c(nc3ccccc13)CCCC2  1.05 ± 0.93
10. NC(=O)c1ccc([N+](=O)[O-])cc1Cl  0.965 ± 0.77
11. OCc1ccccc1O[C@@H]1O[C@H](CO)[C@@H](O)[C@H](O)[C@H]1O  0.956 ± 0.64
12. COc1ccc(OC)c(C(O)CNC(=O)CN)c1 (centres undefined)  0.934 ± 0.11
13. COc1cc2/c(=N/c3ccc(Br)cc3F)nc[nH]c2cc1OCC1CCN(C)CC1 [vandetanib]  0.909 ± 1.7
14. CC(=O)OCC(=O)[C@@]1(O)[C@H](OC(C)=O)C[C@H]2[C@@H]3CCC4=CC(=O)C=C[C@]4(C)[C@@]3(F)[C@@H](O)C[C@@]21C  0.894 ± 0.33
15. CCCSc1ccc2[nH]c(NC(=O)OC)nc2c1  0.883 ± 0.12
16. Nc1ncnc2c1ncn2[C@@H]1O[C@H](CO)[C@@H](O)[C@@H]1O  0.868 ± 0.46
17. CO[C@H]1/C=C/O[C@@]2(C)Oc3c(C)c(O)c4c(O)c(c5c(nc6cc(C)ccn65)c4c3C2=O)NC(=O)/C(C)=C\C=C\[C@H](C)[C@H](O)[C@@H](C)[C@@H](O)[C@@H](C)[C@H](OC(C)=O)[C@@H]1C  0.795 ± 0.38
18. C[C@@H]1O[C@@H]1P(=O)(O)O  0.794 ± 0.12
19. C[n+]1ccccc1/C=N/O  0.788 ± 0.1
20. S=C=Nc1ccc(N=C=S)cc1  0.759 ± 0.026
21. CN(Cc1cc(Br)cc(Br)c1N)C1CCCCC1  0.728 ± 0.24
22. CS(=O)(=O)OCCCCOS(C)(=O)=O  0.716 ± 1.1
23. COCCCOc1cc(C[C@@H](C[C@H](N)[C@@H](O)C[C@H](C(=O)NCC(C)(C)C(N)=O)C(C)C)C(C)C)ccc1OC  0.624 ± 0.066
24. C[Se]CC[C@H](N)C(=O)O  0.623 ± 0.23
25. CC1CC(OC(=O)C(O)c2ccccc2)CC(C)(C)C1 (centres undefined)  0.62 ± 0.34
26. O=C1C(O)=C(O)C(=O)C(O)=C1O  0.611 ± 0.72
27. CN(C)CC(c1ccc(O)cc1)C1(O)CCCCC1 (centres undefined)  0.524 ± 0.65
28. CCCCCCc1ccc(O)cc1O  0.48 ± 0.24
29. CC12CCC(CC1=O)C2(C)C (centres undefined)  0.477 ± 0.051
30. Cc1nccnc1N1CCCCC1  0.47 ± 0.26
31. C[C@H](Cn1cnc2c(N)ncnc21)OCP(=O)(O)O  0.449 ± 0.26
32. CS(=O)(=O)OCCCCOS(C)(=O)=O [Busulfan]  0.391 ± 1.2
33. OC[C@H]1O[C@@H](n2cnc3c2N=CNC[C@H]3O)C[C@@H]1O [Pentostatin]  0.38 ± 0.31
34. O=C(O)c1cc(-c2ccccc2)nc2ccccc12  0.349 ± 0.05
35. CNNCc1ccc(C(=O)NC(C)C)cc1  0.342 ± 0.2
36. CC(=O)CC(c1ccc([N+](=O)[O-])cc1)c1c(O)c2ccccc2oc1=O (centres undefined)  0.325 ± 0.51
37. CC1(C)[C@H](C(=O)O)N2C(=O)C[C@H]2S1(=O)=O  0.32 ± 0.83
38. CCCCC(CC)COc1ccc(-c2nc(-c3ccc(OC)cc3)nc(-c3ccc(OCC(CC)CCCC)cc3O)n2)c(O)c1 (centres undefined)  0.282 ± 0.45
39. FC(F)(Cl)C(F)(F)Cl  0.262 ± 0.59
40. COC(=O)C(N)CS (centres undefined)  0.244 ± 0.32
41. COc1cc2c(N3CCN(C(=O)Nc4ccc(OC(C)C)cc4)CC3)ncnc2cc1OCCCN1CCCCC1  0.241 ± 0.61
42. Cc1ccccc1N1C(=O)c2cc(S(N)(=O)=O)c(Cl)cc2NC1C (centres undefined)  0.24 ± 0.2
43. CC1(O)CCC(C(C)(C)O)CC1 (centres undefined)  0.228 ± 0.62
44. CC(=O)O[C@H]1C(=O)[C@@]2(C)[C@H]([C@H](OC(=O)c3ccccc3)[C@]3(O)C[C@H](OC(=O)[C@H](O)[C@@H](NC(=O)c4ccccc4)c4ccccc4)C(C)=C1C3(C)C)[C@]1(OC(C)=O)CO[C@@H]1C[C@@H]2O  0.221 ± 0.61
45. C=CCNC(N)=S  0.218 ± 1.4
46. O=C1NS(=O)(=O)c2ccccc21  0.156 ± 0.036
47. CCCCC(CC)COC(=O)CC(C(=O)OCC(CC)CCCC)S(=O)(=O)O (centres undefined)  0.149 ± 0.34
48. CNNCc1ccc(C(=O)NC(C)C)cc1 [Procarbazine HCl]  0.127 ± 0.26
49. CC(=O)NC(Cc1ccccc1)C(=O)O (centres undefined)  0.121 ± 0.33
50. CC(CCc1ccc(O)cc1)NCC(O)c1ccc(O)cc1 (centres undefined)  0.0984 ± 0.26
51. O=C1/C(=C/c2cccs2)CCC/C1=C\c1cccs1  0.0645 ± 0.73
52. CC#CCn1c(N2CCC[C@@H](N)C2)nc2c1c(=O)n(Cc1nc(C)c3ccccc3n1)c(=O)n2C  0.0591 ± 0.1
53. Cc1oc(=O)oc1CN1CCN(c2cc3c(cc2F)c(=O)c(C(=O)O)c2n3C(C)S2)CC1 (centres undefined)  0.0314 ± 0.4
54. CCC1=C(C)CN(C(=O)NCCc2ccc(S(=O)(=O)NC(=O)N[C@H]3CC[C@H](C)CC3)cc2)C1=O  0.0168 ± 0.78
55. COc1ccc2nc3cc(Cl)ccc3c(Nc3cc(CN4CCCC4)c(O)c(CN4CCCC4)c3)c2n1  -0.0207 ± 0.29
56. CCOc1cc(NC(C)=O)ccc1C(=O)OC  -0.0275 ± 0.23
57. C[C@@H](c1ncncc1F)[C@](O)(Cn1cncn1)c1ccc(F)cc1F  -0.0277 ± 0.47
58. CS(=O)(=O)CCNCc1ccc(-c2ccc3ncnc(Nc4ccc(OCc5cccc(F)c5)c(Cl)c4)c3c2)o1 [Lapatinib Ditosylate]  -0.0282 ± 1.2
59. CCCCOc1ccc(C(=O)CCN2CCCCC2)cc1  -0.0802 ± 0.69
60. O=C(c1ccc(OCCN2CCCCC2)cc1)c1c(-c2ccc(O)cc2)sc2cc(O)ccc12  -0.0851 ± 0.4
61. CC(=O)[C@@]1(O)CC[C@H]2[C@@H]3C=C(Cl)C4=CC(=O)[C@@H]5C[C@@H]5[C@]4(C)[C@H]3CC[C@@]21C  -0.129 ± 1.6
62. N=C(N)c1ccc(N=NNc2ccc(C(=N)N)cc2)cc1  -0.185 ± 0.46
63. O.O.O.O.O=C([O-])CC(O)(CC(=O)[O-])C(=O)[O-].[Li+].[Li+].[Li+]  -0.228 ± 1.6
64. OCC(S)CS (centres undefined)  -0.239 ± 0.68
65. NNCCc1ccccc1  -0.3 ± 0.16
66. CC(=O)O[C@H]1C(=O)[C@@]2(C)[C@H]([C@H](OC(=O)c3ccccc3)[C@]3(O)C[C@H](OC(=O)[C@H](O)[C@@H](NC(=O)c4ccccc4)c4ccccc4)C(C)=C1C3(C)C)[C@]1(OC(C)=O)CO[C@@H]1C[C@@H]2O [Paclitaxel]  -0.326 ± 0.26
67. CC(=O)Nc1ccc(OC(=O)c2ccccc2O)cc1  -0.337 ± 0.25
68. CCN(CC)C(=O)c1cccnc1  -0.362 ± 0.74
69. Cc1ccc(Nc2nccc(N(C)c3ccc4c(C)n(C)nc4c3)n2)cc1S(N)(=O)=O [Pazopanib HCl]  -0.379 ± 0.45
70. C[C@H]1C[C@H]2[C@@H]3CCC4=CC(=O)C=C[C@]4(C)[C@@]3(F)[C@@H](O)C[C@]2(C)[C@@]1(O)C(=O)COP(=O)(O)O  -0.398 ± 0.27
71. Cc1c(-c2cnccn2)ssc1=S  -0.416 ± 0.25
72. Cc1ccccc1OCC(O)CO (centres undefined)  -0.432 ± 0.61
73. CCOc1ccc2nc(S(N)(=O)=O)sc2c1  -0.459 ± 0.36
74. CCCCC(=O)O[C@H]1CC[C@H]2[C@@H]3CCc4cc(O)ccc4[C@H]3CC[C@]12C  -0.519 ± 0.44
75. O=C(c1ccc(OCCN2CCCCC2)cc1)c1c(-c2ccc(O)cc2)sc2cc(O)ccc12 [Raloxifene HCl]  -0.567 ± 1.1
76. CC1CCN(CCCC(=O)c2ccc(F)cc2)CC1  -0.602 ± 0.36
77. CN[C@H]1CC[C@@H](c2ccc(Cl)c(Cl)c2)c2ccccc21  -0.618 ± 0.057
78. C/C(=C\c1csc(C)n1)[C@@H]1C[C@@H]2O[C@]2(C)CCC[C@H](C)[C@H](O)[C@@H](C)C(=O)C(C)(C)[C@@H](O)CC(=O)N1 [Ixabepilone]  -0.637 ± 0.14
79. CCCCCC(C)N (centres undefined)  -0.846 ± 0.93
80. COc1ccc(-n2nc(CCC(=O)N(C)O)cc2-c2ccc(Cl)cc2)cc1  -0.88 ± 0.44
81. O=C1c2c(O)cc(CO)cc2C(OC2OC(CO)C(O)C(O)C2O)c2cccc(OC3OC(CO)C(O)C(O)C3O)c21 (centres undefined) [CASANTHRANOL [cascaroside A shown]]  -0.942 ± 0.28
82. O=C(O)COCCN1CCN([C@H](c2ccccc2)c2ccc(Cl)cc2)CC1  -0.965 ± 0.4
83. CC(C)n1c(/C=C/C(O)CC(O)CC(=O)O)c(-c2ccc(F)cc2)c2ccccc21 (centres undefined)  -1.03 ± 0.072
84. O=C(O)CCC(=O)OC[C@@H](NC(=O)C(Cl)Cl)[C@H](O)c1ccc([N+](=O)[O-])cc1  -1.19 ± 0.7
85. Oc1c(Br)cc(Br)c2cccnc12  -1.77 ± 0.19
86. Cc1cc(N)c2ccccc2[n+]1CCCCCCCCCC[n+]1c(C)cc(N)c2ccccc21  -2.58 ± 0.47
87. CO[C@@]12[C@H](COC(N)=O)C3=C(C(=O)C(C)=C(N)C3=O)N1C[C@@H]1N[C@@H]12  -2.77 ± 0.14
88. CCCCCCc1ccc(O)cc1O.Nc1c2ccccc2nc2ccccc12  -2.93 ± 0.2
89. N=C(N)c1ccc(OCCCCCOc2ccc(C(=N)N)cc2)cc1  -3.01 ± 0.078
90. CCOc1ccc2nc3cc(N)ccc3c(N)c2c1  -3.35 ± 0.25
91. CCCCC(CC)CN=C(N)N=C(N)NCCCCCCNC(N)=NC(N)=NCC(CC)CCCC (centres undefined)  -4.17 ± 0.22
92. Cc1cc(/C=C/c2ccc3cc(N(C)C)ccc3[n+]2C)c(C)n1-c1ccccc1  -5.57 ± 0.19
93. O=C(Nc1ccc([N+](=O)[O-])cc1Cl)c1cc(Cl)ccc1O  -5.97 ± 0.27
94. Oc1c(Cl)cc(Cl)c(Cl)c1Cc1c(O)c(Cl)cc(Cl)c1Cl  -6.031 ± 0.028
